Experimental data from ChEMBL document CHEMBL4513216, “Probing the Open Global Health Chemical Diversity Library for Multistage-Active Starting Points for Next-Generation Antimalarials” (ACS Infect Dis, 2020).
The whole screen tested about 68,000 compounds, of which about 2,700 (4%) showed an effect of 50% or more. This is one part of a sample in which strong results are shown more often than they occur.

These molecules were tested on Plasmodium berghei (assay: Screen against P. berghei liver stage (PbLuc), transformed with Luciferase, at 2uM). Details: tested at 2 uM.
Type: functional, HepG2

Row | Structure (SMILES) | INHIBITION
1 | CC(C)NC(=O)CNC(=O)N1CCc2c([nH]c3ccc(Cl)cc23)C1 | 43.4%
2 | CC(NC(=O)NCCCN(C)C)c1ccc2c(c1)CCC(=O)N2 (stereo not given) | 2.08%
3 | Cc1cc(CN(C)C(=O)NC2CCCC2)no1 | 29.12%
4 | O=C(NCc1nnc2n1CCCCC2)N(CC1CCOC1)C1CC1 (stereo not given) | -1.21%
5 | CC(C)CC(C#N)NC(=O)COC1CCCCC1 (stereo not given) | 30.23%
6 | CC(=O)N1CCC(Oc2ccc(C#N)cn2)CC1 | -1.02%
7 | Cc1nc(C)n(CC2CN(CCc3ccccc3Cl)CCO2)n1 (stereo not given) | -7.08%
8 | Cc1nc[nH]c1CN1CCCn2nc(CN3CCC(F)(F)CC3)cc2C1 | 8.48%
9 | O=C(NCc1ccccn1)[C@@]12CCO[C@@H]1CCN(c1ncccn1)C2 | -20.87%
10 | O=C(CC1CNCCO1)N1CCC(c2cc(N3CCCC3)ncn2)CC1 (stereo not given) | 48.93%
11 | O=C(Cc1cccc(F)c1)NCCNCC1CNc2ccnn2C1 (stereo not given) | -7.45%
12 | COCCN1CCCC(c2cncc(Oc3ccccc3OC)n2)C1 (stereo not given) | 41.56%
13 | O=C(CCN1CCOCC1)N1CCC(Cc2ccc(CO)cc2)C1 (stereo not given) | -11.66%
14 | CNC(=O)c1nc(CN2CCOC(C(F)(F)F)C2)no1 (stereo not given) | 65.76%
15 | CC(C)CC(=O)NS(=O)(=O)c1ccc2c(c1)OCCCO2 | -32.2%
16 | CCn1cc(S(=O)(=O)NC(CO)Cc2ccccc2)cn1 (stereo not given) | 29.19%
17 | CN(C)S(=O)(=O)N1CCC2(COCc3cnc(-c4cccnc4)nc32)C1 (stereo not given) | 19.51%
18 | O=S(=O)(CCNC1CCc2ncnn2C1)c1ccccc1 (stereo not given) | 11.18%
19 | Cc1nc(C)n(CC2CCCCN2CC(=O)NC(C2CC2)C2CC2)n1 (stereo not given) | 17.75%
20 | CCOC1CCC2(CCN(C(=O)c3csnn3)CC2)c2ccccc21 (stereo not given) | 30.15%
21 | Cc1ccc(C(=O)N2CCC3(CC2)CN(c2ccccn2)CCO3)cc1 | 56.71%
22 | Cc1nc(NCC(O)CN2CCCCCC2)c2c(C)noc2n1 (stereo not given) | 30.87%
23 | O=C(c1ccc2[nH]nnc2c1)N1CCC(Nc2cccnn2)CC1 | -23.42%
24 | CC(C)Oc1ncc(C(=O)N2CCc3ccc(O)cc3C2)cc1Cl | 11.33%
25 | CCn1ccnc1CN1CCCN(C(=O)c2cc(C)nn2CC)CC1 | 11.09%
26 | Cc1noc(C)c1CN1C[C@@H]2COC[C@H](C(=O)N3CCCCO3)[C@@H]2C1 | -60.98%
27 | Cc1ccc(CN[C@@H]2CO[C@H](CNS(=O)(=O)c3ccccc3)[C@H]2O)cc1 | -6.18%

Row | Structure (SMILES) | INHIBITION
28 | CN1C(=O)CCC12CCCN(C(=O)c1ccncc1F)C2 (stereo not given) | -39.56%
29 | O=C(NCC1CC1)C1CCC2(CN(C(=O)c3ccno3)C2)O1 (stereo not given) | -33.57%
30 | COC(=O)CNC(=O)c1scnc1C | -7.24%
31 | Cc1cc(C)n2ncc(CN3CCC(n4cc(CCO)nn4)CC3)c2n1 | 31.51%
32 | c1ccc(Cn2cc3c(n2)C(CNCc2ccco2)OCC3)nc1 (stereo not given) | 15.96%
33 | N#Cc1cc(F)ccc1NCc1ccc(Cn2cncn2)cc1 | 53.99%
34 | Cc1cnn(CC2CN(Cc3nc(-c4cccnc4)no3)CCO2)c1 (stereo not given) | 12.75%
35 | CCn1c(C)cc(C(=O)N2CCC(Nc3ccc(C)nn3)CC2)c1C | 13.88%
36 | O=C(Nc1cccnc1)[C@@H]1C[C@H]2OCC[C@H]2N(Cc2nccs2)C1 | 1.06%
37 | Cc1nc(CN2CCC3(CCN(C(=O)c4ccoc4C)CC3)C2)cs1 | -13.88%
38 | CCOc1ccccc1N1CCN(C(=O)NCc2cc[nH]n2)CC1 | 56.02%
39 | CO[C@H]1CO[C@@]2(CCCN(S(=O)(=O)c3ccccc3)C2)C1 | -1.81%
40 | COc1ccc(C[C@H]2CNCC[C@@H]2OC)cc1 | 18.65%
41 | Cc1cccc(-c2ccc(C(=O)NCC3CCCO3)c(=O)[nH]2)c1 (stereo not given) | 57.77%
42 | O=C1CC(c2ccccc2F)c2c(n3ccsc3nc2=O)N1 (stereo not given) | 25.47%
43 | O=C(NCCN1CCOCC1)NCc1ncc(-c2ccccc2)o1 | 24.89%
44 | c1cc2c(cc1CN1CCC(Cc3noc(C4CC4)n3)CC1)OCCO2 | 1.52%
45 | CCc1ccc(CN(C)Cc2nc(-c3cnccn3)no2)nc1 | -16.76%
46 | Cc1ncnc2c1CCN(C(=O)c1ccoc1)CC2 | 33.47%
47 | CCO[C@@H]1CO[C@@]2(CCCN(C(=O)c3ccc(OC)c(F)c3)C2)C1 | -8.46%
48 | N#Cc1cccc(CN2Cc3nccn3CC(COCC3CC3)C2)c1 (stereo not given) | -17.39%
49 | COc1cccc(-n2nnc(C(=O)N3CCCC(C)C3)c2C)c1 (stereo not given) | 5.91%
50 | CC(C)CNC(=O)CN1C=Nc2ccccc2S1(=O)=O | 21.89%
51 | Cc1cccc(CN2CC3(CCN(Cc4ccoc4)CC3)OCC2=O)n1 | 11.99%
52 | CC(C)(C)S(=O)(=O)CCNC(=O)NCCCc1cccc(F)c1 | 26.02%
53 | CS(=O)(=O)N1CCc2sc(C(=O)NCc3ccccc3)cc21 | 38.62%
54 | Cc1nc(CN2CCN(c3nc4c(s3)c(C)nn4C)CC2)cs1 | 36.88%

Row | Structure (SMILES) | INHIBITION
55 | CC(C)NC(=O)N1CCc2onc(C(=O)Nc3cccnc3)c2C1 | 18.87%
56 | Cc1ccc(C(=O)O)cc1S(=O)(=O)N(CC(C)O)c1ccccc1 (stereo not given) | 11.33%
57 | CCN1CCCC(NC(=O)c2ccc(C)[nH]c2=O)C1 (stereo not given) | -53.67%
58 | O=C(NCc1ccco1)[C@@H]1CC[C@@H]2[C@@H](CCN2CC2CC2)O1 | 22.89%
59 | Cc1nn(C)c2c(N3CCN(C(=O)C(C)C)CC3)ncnc12 | 31.57%
60 | CCN(CC1CCCO1)C(=O)Nc1cc(C(N)=O)ccc1OC (stereo not given) | 84.53%
61 | COCCNc1nc2c(c(NCc3ccncc3)n1)CCNCC2 | -21.16%
62 | O=C(CN1CCOC1=O)N1CCC2(CCc3ccccc32)CC1 | 55.36%
63 | CC(C)N1CCC(CC(=O)N(C)C(C)c2cncs2)CC1 (stereo not given) | 17.73%
64 | Cc1cccc(CN2CCO[C@H]3[C@H](Oc4ccccn4)CC[C@@H]32)n1 | 64.44%
65 | Nc1ncc(-c2cccc(NC(=O)[C@@H]3CCCCN3)c2)cn1 | 14.95%
66 | O=C(Cc1cnccn1)N1C[C@@H]2CC[C@H]1CN(Cc1cscn1)C2 | -41.49%
67 | COCC(c1cccc(C(F)(F)F)c1)N(C)C(=O)c1cc(C)no1 (stereo not given) | -23.4%
68 | O=C(Nc1ccccc1)N1CCC2(CC(=O)N(c3ccsc3)C2)C1 (stereo not given) | 57.31%
69 | CC(=O)N1C[C@@H](F)[C@@H](OCc2nc3ccc(C#N)cc3[nH]2)C1 | 36.99%
70 | OCc1ccc(CNc2ccccc2CN2CCC(O)CC2)o1 | 5.02%
71 | Cc1nc(C)c(CNCC2CCCn3ccnc32)s1 (stereo not given) | 50.59%
72 | O=S(=O)(Cc1ccccc1)c1nnc(N2CCOCC2)s1 | 52.08%
73 | CCc1ccc2c(c1)C(CCNC(=O)CSC(F)(F)F)C(=O)N2 (stereo not given) | 26.51%
74 | CCN(CC)CC1CCN(C(=O)CCn2cccn2)CC1 | -13.06%
75 | COc1ccc(F)cc1CN(CC(N)=O)C(C)C | -21.69%
76 | CC(C)c1nc(C2CCCN2Cc2nccn2CC(F)(F)F)no1 (stereo not given) | -20.05%
77 | Cc1cccc(C(=O)N2CCC3(CC2)CC(c2cnn(C)c2)CO3)c1 (stereo not given) | 11.79%
78 | CC(C)c1nnc2n1CCN(CC(=O)N1CCc3ccccc3C1)C2 | 54.92%
79 | O=S(=O)(Cc1ccccc1CN1CC[C@H](CO)[C@H](O)C1)c1ccccc1 | 48.21%
80 | COc1ccc(NC(=O)NCCCn2nc3ccccn3c2=O)cc1 | -12.82%
81 | CC(C)Nc1nc2c(c(N(C)C)n1)CCN(Cc1nccn1C)CC2 | 28.11%

Row | Structure (SMILES) | INHIBITION
82 | CCn1ncc2c1CCCC2NCc1ccc(OC)c(F)c1 (stereo not given) | 57.81%
83 | CN(C)c1ccc(C(=O)N2CCCC(n3cccn3)C2)nn1 (stereo not given) | 37.68%
84 | O=C1CC(c2ccc(O)cc2)c2sc(C(=O)O)c(-c3ccccc3)c2N1 (stereo not given) | 20.4%
85 | Cc1ccc(O)c(C(=O)N2CCOCC2c2c(C)nn(C)c2C)c1 (stereo not given) | 60.71%
86 | O=C(COc1cccc2c1CCC2=O)NCc1ccccc1Cl | -21.15%
87 | O=C(N[C@@H]1CC[C@@H](N2CCCC2)[C@@H]1O)c1cc2ccccc2[nH]1 | 51.88%
88 | CN(CCCNC(=O)c1ccccc1OCC(N)=O)CC(F)(F)F | 51.96%
89 | c1ccc(Cn2cc(CNCC3CCCN3c3cccnn3)cn2)cc1 (stereo not given) | 62.46%
90 | COCCCN1CC2(CCN(Cc3ncc[nH]3)CC2)CC1=O | 25.13%
91 | CCn1cc(-c2nn3c(C(F)(F)F)nnc3s2)cn1 | -21.49%
92 | Cc1ccc(CN2C[C@@H](OCc3ccccn3)[C@H]3COC[C@H]32)o1 | -4.92%
93 | COc1ccnc(N2CCN(C(=O)COCC(F)(F)F)CC2)n1 | 4.19%
94 | CN1CCc2[nH]cnc2C12CCN(C(=O)c1noc3c1CCCC3)CC2 | -15.03%
95 | CCc1nnc(Nc2cccc(C3CCCN(CC(C)(C)C)C3)n2)s1 (stereo not given) | 53.05%
96 | CCn1nc(C)c(CNC(=O)NCC(C)(O)c2ccc(C)o2)c1C (stereo not given) | -109.32%
97 | COCCN(CCOC)c1ncc(C#N)cc1Cl | 1.42%
98 | Cc1nc(NCCc2noc(C3CCCO3)n2)c2sccc2n1 (stereo not given) | 49.63%
99 | CNC(=O)c1cc2c(nc1NC(C)C)CCN(C(=O)NC(C)C)CC2 | 54.06%
100 | CC(C)(O)CN1CCN(C(=O)c2ccn(-c3cccc(F)c3)n2)CC1 | 65.76%
101 | CCOCC(=O)N1C[C@@H]2CC[C@H]1CN(C(=O)c1ccncc1)C2 | -3.87%
102 | O=C(O)c1cc(NS(=O)(=O)c2cccc(Cl)c2F)ccc1Cl | 36.65%
103 | CCS(=O)(=O)c1ccc(N2CCC(N)CC2)cc1 | 67.9%
104 | CCC(CC)c1cc(CNC(=O)N2CCOC(C)C2)on1 (stereo not given) | -40.76%
105 | CC1CCN(Cc2c(C(C)C)[nH]c3ncccc23)CC1 | -9.61%
